Screens deposited in PubChem BioAssay by National Center for Advancing Translational Sciences (NCATS).
HT1080 IDH1KD tx: toxicity to HT-1080 IDH1 knockdown cells (counter line); 360,000 compounds, 2% hits; HT-1080 IDH1 knockdown viability, ATP luminescence, 48 h; Potency, µM (top dose mostly 46.1 µM), most hits filed as cytotoxic
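HT-1080-IDH1KD cells (IDH1 knocked down), 750/well in RPMI with 5% FBS, treated with compound 48 h at 37 degrees C. Viability by CellTiter-Glo luminescence, normalised to DMSO and no-cell wells; concentration-response curves classed.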
KB-3-1 tox: KB-3-1 parental cell cytotoxicity | KB-3-1 viability, CellTiter-Glo ATP luminescence, 72 h | Potency, µM (doses to about 46.1 µM), most hits filed as cytotoxic | 400,000 compounds, 1.4% hits | AID 1347075; note: nearly all actives have a fitted effect of over 60% in size
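Here the drug-naive KB-3-1 line serves as comparator for MDR sub-line selectivity; cells received compound titrations, 72 h at 37 °C, then CellTiter-Glo readout.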
TDP1 cell noCPT: qHTS for Inhibitors of human tyrosyl-DNA phosphodiesterase 1 (TDP1): qHTS in cells in absence of CPT; DT40 Tdp1-/- hTDP1 cells, no CPT, ATP luminescence, 48 h; Potency, µM (titrated, usually from 46.2 µM), most hits filed as inhibitors; 420,000 compounds, 15% hits; AID 686978, 2013; note: nearly all actives have a fitted effect of over 55% in size
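A cellular qHTS used chicken DT40 cells lacking endogenous Tdp1 but carrying stably transfected human TDP1. Compounds were applied without camptothecin, and cell growth kinetics were judged by ATP-dependent luminescence after ≥48 hr.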
TDP1 cell CPT: growth inhibition of DT40 Tdp1-/-;hTDP1 cells with camptothecin (screen for TDP1 inhibitors) | 420,000 compounds, 12% hits | chicken DT40 Tdp1-/-;hTDP1 cells + 20 nM CPT, ATP luminescence, 48 h | AID 686979 | Potency, µM (top dose mostly 46.2 µM), hits mostly inhibitors; note: nearly all actives have a fitted effect of over 55% in size
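Chicken DT40 Tdp1-/- cells stably complemented with human TDP1 were seeded at 400 cells/well in medium containing 20 nM camptothecin, exposed to pin-transferred compounds, and grown at 37 °C for at least 48 hr. Viability was read as ATP luminescence.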
KB-V1 cytotox: kills drug-selected multidrug resistant KB-V1 cells | KB-V1 MDR cells viability, CellTiter-Glo, 72 h | Potency, µM (titrated, usually from 46.1 µM), most hits filed as cytotoxic | 400,000 compounds, 3.4% hits; note: nearly all actives have a fitted effect of over 60% in size
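KB-V1, DMEM (no phenol red) + 10% FBS; cpd pin-transferred, titration series; 72 h, 37 degrees C; CellTiter-Glo, luminescence. Data normalized, curve-fit.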
HT1080-NT tox: kills 2HG-producing HT-1080-NT fibrosarcoma cells; AID 686970; 360,000 compounds, 1.6% hits; HT-1080-NT fibrosarcoma viability, CellTiter-Glo ATP luminescence, 48 h; Potency, µM (top dose mostly 46.1 µM), hits mostly cytotoxic;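 note: NT is the 2HG producing partner of a matched IDH1 knockdown line; nearly all actives have a fitted effect of over 55% in size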
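HT-1080-NT; 750 cells/well; 5% FBS RPMI; 48 h compound, 37 degrees C; CellTiter-Glo luminescence; curve fitting and curve-class assignment.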
Numbers stand for hits; n = inactive; u = inconclusive; x = not tested or not shown; [ ] = another dose, or the depositor's remark. In the library only some 19% were active in any assay of this set; here they are far more common. Calls come from the whole dose curve; as a rule, active = well fitted curve in the direction sought with a large enough effect; inconclusive = small, poorly fitted or top-dose-only effect, or another doubt; inactive = no such curve, though single readings can be large; an effect the other way counts as inactive or inconclusive.

SMILES	HT1080 IDH1KD tx	KB-3-1 tox	TDP1 cell noCPT	TDP1 cell CPT	KB-V1 cytotox	HT1080-NT tox
CCOc1ccccc1NC(=O)C(CC)Sc1nc2ccncc2[nH]1 (stereo unspecified)	n	n	16µM	u	n	n
CCOC(=O)N1CCN(C(=O)Nc2ccc3nc(C)sc3c2)CC1	n	n	n	n	n	n
Cc1ccc2[nH]c3c(=O)n(CC(=O)N4CC(C)CC(C)C4)ncc3c2c1 (stereo unspecified)	n	n	n	n	n	n
Cc1cc(-c2ccnc(-n3ncc(C(=O)N(C)Cc4nccs4)c3C)n2)c(C)s1	x	x	u	n[9.04 µM]	x	x
CCCc1nc2c3ccccc3ccn2c1Cc1ccc(OC)cc1C	u	n	u	18.4µM	n	n
CCOCCNC(=O)c1ccccc1C(=O)NCCOCC	n	n	n	n	n	n
COc1ccc(N(CC(=O)NCCSCc2ccccc2C)S(=O)(=O)c2ccccc2)cc1	u	u	16µM	16µM	15µM	u
Cc1cn([C@H]2C[C@H](F)[C@@H](CO)O2)c(=O)[nH]c1=O	x	x	17µM	6.7µM	x	x
CC(O)(c1ccccc1)c1nc(-c2cccc(F)c2)cs1 (stereo unspecified)	n	n	n	20.6µM	n	u
O=C(Cc1ccc(-c2ccccc2)cc1)NCc1ccccc1	u	0.082µM	0.461µM	0.517µM	0.291µM	u
COc1ccc(C(=O)Sc2ccc(Cl)cc2)cc1OC	u	n	11.6µM	8.2µM	n	u
CC(NC(=O)CCSc1nc(-c2ccco2)cc(C(F)(F)F)n1)c1ccccc1 (stereo unspecified)	n	n	u	13µM	u	n
CN(C)c1cccc(C(=O)N2CCC(c3c[nH]c4ccccc34)(c3c[nH]c4ccccc34)CC2)c1	x	n	u	u	n	x
CCCc1nnc(NC(=O)c2nc(SCC)ncc2Cl)s1	x	n	n	n	n	x
COc1ccc(/C(C)=N/NC(=S)NCc2ccco2)cc1	n	n	1.5µM	2.9µM	n	n
Cc1ccccc1Nc1nc(N)nc(COC(=O)CCNS(=O)(=O)c2ccccc2)n1	n	n	n	n	n	n
CCC(C)[C@H](NC(=O)NCc1ccc(Cl)cc1)C(=O)O (stereo partly specified)	n	n	n	n	u	n
O=C(Nc1ccc(N2CCOCC2)cc1)c1cc(-c2ccncc2)nc2ccccc12	n	n	u	21µM	u	n
Cn1c(=O)n(C)c2cc(N3CCOCC3)c(NC(=O)c3c(F)cccc3F)cc21	x	n	n	u	n	x
CC(C)(O)c1cc2ccc(C#CCCN3C(=O)c4ccccc4C3=O)cc2c(=O)o1	u	n	n	n	n	u
CC(C)(C)OC(=O)C[C@H]1C/C=C\C[C@@H](CC(=O)N[C@@H](CO)Cc2ccccc2)C(=O)NC[C@H](c2ccccc2)OC1=O	n	n	u	u	n	n
NNC(=O)c1cc2ccccc2[nH]1	2.06µM	u	n	n	n	u
NC(=O)c1ccc(NC(=O)COC(=O)c2cc3c(s2)CCC3)cc1	n	n	n	u	n	n
Cc1c(C(N)=O)c(N)c(C(=O)c2ccccc2)n1-c1ccccc1	n	n	n	n	21µM	n
COC(=O)c1sc(-c2ccc(C(C)(C)C)cc2)cc1NC(=O)COCC(=O)O	21µM	n	u	n	n	16µM
SMILES	HT1080 IDH1KD tx	KB-3-1 tox	TDP1 cell noCPT	TDP1 cell CPT	KB-V1 cytotox	HT1080-NT tox
CCc1ccc(-c2n[nH]nc2C2=CC(=O)C[C@H](c3ccc(F)cc3)C2)cc1	n	u	2.9µM	u	u	n
Cc1cnc2ccc(F)cc2c1	n	u	u	n	n	n
CCc1nc2ccc(C(=O)N(C)Cc3ccccc3)cn2c1N(C)Cc1ccc(OC)cc1	n	n	12µM	12µM	u	u
COc1ccc(-c2cc(NC=O)c3ncc(-c4ccc(OC)c(OC)c4)n3c2)cc1	0.58µM	1.6µM	1µM	0.73µM	3.7µM	1µM
COc1cc(/C=N/NS(=O)(=O)c2ccc(C)cc2)ccc1OCc1ccc(C(=O)O)cc1	n	n	n	n	n	n
CN1C=CC(=CC=C2C=CC(=O)C=C2)C=C1	n	n	n	n	n	n
O=C(Nc1cccc(C(F)(F)F)c1)c1cc(-c2ccc(Cl)s2)nc2ccccc12	x	n	u	u	n	x
COc1cccc(-c2nn(-c3ccc(C)cc3)cc2C(=O)NCC(c2cccs2)N2CCOCC2)c1 (stereo unspecified)	n	n	u	u	n	n
CC(=O)N/C(=C/c1ccccc1)c1ccncc1	x	n	11µM	7.9µM	n	x
CN(C)c1ccc(-c2ccnc3c2CC(C)(C(=O)Nc2cccc(N(C)C)c2)O3)cc1 (stereo unspecified)	n	n	n	u	n	n
Cc1ccc(CN2CCN(C(=O)c3ccco3)CC2)cc1	n	n	n	n	n	n
COc1ccc2nc(N3CCCCC3)c(/C=C3\SC(=S)NC3=O)cc2c1	n	n	u	u	n	u
CCSc1ccccc1C(=O)N1CCC2(CC1)CC(=O)c1ccccc1O2	n	n	16µM	n	n	n
CN(C)c1ccc(C2CNC(c3ccc(Cl)c([N+](=O)[O-])c3)c3[nH]c4ccccc4c32)cc1 (stereo unspecified)	n	u	18µM	23µM	n	n
CC(=O)c1cccc(OCC(=O)N2CCCc3ccccc32)c1	n	n	16µM	u	n	n
CC1CC2(CCCCC2)Nc2c1ccc1ccccc21 (stereo unspecified)	n	n	10µM	u	n	n
CC(=O)c1ccc(Nc2cc(C)nc3nc(Cc4ccc(Cl)cc4)nn23)cc1	x	n	n	u	n	x
Nc1[nH]c(=O)nc2snnc12	u	n	n	n	u	n
COc1c2c(cc(O)c1C(C)=O)OC(C)(C)C=C2	n	n	n	n	n	n
COc1ccc(-c2cn3c(C)c(C(=O)N4CCN(c5ccccc5)CC4)sc3n2)cc1	n	n	u	u	n	n
CCn1cc2nc(SCC(=O)Nc3cccc(Cl)c3C)n(Cc3ccc(Cl)cc3)c(=O)c2n1	x	n	u	u	u	x
CCOC(=O)c1c(C)[nH]c(C)c1C(=O)CSc1nc2ccccc2c(=O)n1-c1ccc(CC)cc1	n	23µM	6.5µM	12µM	7.3µM	n
COC(=O)c1[nH]c2ccccc2c1NC(=O)CN1CCN(Cc2ccc3c(c2)OCO3)CC1	n	n	u	u	u	n
CCC(c1nnnn1-c1ccc2c(c1)OCCO2)N1CCN(Cc2c(F)cccc2Cl)CC1 (stereo unspecified)	n	u	23µM	u	u	n
CCOC(=O)c1c(C)[nH]c(C(=O)OCC(=O)N(C)CC(=O)Nc2ccccc2Cl)c1C	n	n	u	u	13µM	n
